Screen size: about 310,000 compounds; about 2,600 (0.84%) were called active.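 Rule for the calls: active = fluorescence ratio B-score at or below minus 3 SD of library scores, with starting-brightness B-score within 2 SD (cut at about -4.2 in these data); inactive = the rest.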 Many of the other results were omitted from the sample, so actives are more common in it than they were.
Target: Inward rectifier potassium channel 2 (Mus musculus) (UniProt P35561)
Assay: inhibitors of mouse Kir2.1 inward-rectifier potassium channel (AID 1672);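 note: channel flux triggered by added potassium and thallium sulfate stimulus; B-score of peak minus minimum fluorescence over baseline after thallium stimulus; more negative B-score means stronger Kir2.1 block with less thallium influx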
Conditions: HEK293-Kir2.1, FluxOR thallium flux fluorescence; at 10 µM; active compounds read low

Chain of Inward rectifier potassium channel 2 (Mus musculus) (P35561 whole entry, looked up): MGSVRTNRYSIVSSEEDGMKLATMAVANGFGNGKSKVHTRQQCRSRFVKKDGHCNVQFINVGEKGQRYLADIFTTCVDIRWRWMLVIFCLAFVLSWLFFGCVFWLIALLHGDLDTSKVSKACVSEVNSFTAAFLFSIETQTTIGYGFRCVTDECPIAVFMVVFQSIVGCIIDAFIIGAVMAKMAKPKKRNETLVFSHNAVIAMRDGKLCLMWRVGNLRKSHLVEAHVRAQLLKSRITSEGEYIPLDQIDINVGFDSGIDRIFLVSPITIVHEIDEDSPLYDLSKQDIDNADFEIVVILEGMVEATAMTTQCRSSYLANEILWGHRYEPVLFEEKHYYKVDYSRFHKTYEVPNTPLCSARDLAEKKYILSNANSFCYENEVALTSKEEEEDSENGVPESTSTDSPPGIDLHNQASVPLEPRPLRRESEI

SMILES | B-score
O=C(Nc1nc2ccc([N+](=O)[O-])cc2s1)c1ccc(S(=O)(=O)N2CCCc3ccccc32)cc1 | 1.56 (inactive)
C#CCNC(=O)[C@H](Cc1ccc(C(=O)c2ccccc2)cc1)NC(=O)OC(C)(C)C | -2.31 (inactive)
Cc1cc(C)cc(OCc2nnc(SCC(=O)OC3CCCCC3)o2)c1 | 2.83 (inactive)
CSc1ccc(Cl)c(C(=O)OCC(=O)N2CC(C)OC(C)C2)c1 (centres undefined) | -0.84 (inactive)
COc1cccc(OCCCN2CCCCCC2)c1 | 0.91 (inactive)
COc1ccccc1C(=O)Nc1ccccc1C(=O)Nc1ccccc1 | 1.53 (inactive)
O=C(CSc1nnc(-c2cccs2)n1Cc1ccco1)c1ccc2c(c1)OCO2 | -4.78 (active)
c1ccc(CSc2nnc(-c3ccco3)c(-c3ccco3)n2)cc1 | 0.54 (inactive)
NS(=O)(=O)c1ccc(CCNC(=O)NC2CCCCC2)cc1 | -0.34 (inactive)
CC(=O)Nc1cccc(C(=O)OCC(=O)NCc2cc(C)c(O)c(C)c2)c1 | -1.5 (inactive)
CCCCn1c(N)c(N(CCOC)C(=O)c2sc3ccccc3c2Cl)c(=O)[nH]c1=O | -0.1 (inactive)
Cc1ccc(S(=O)(=O)N2CCC(C(=O)NCCC3=CCCCC3)CC2)cc1C | 0.61 (inactive)
CN(C)CCOC1c2ccccc2-c2ccccc21 | 0.04 (inactive)
COc1cc(CNCc2cccs2)cc(Br)c1OC | -1.78 (inactive)
CCOc1ccc(NS(=O)(=O)c2cc(C)c(C)cc2C)cc1 | -1.54 (inactive)
CC(=O)Nc1ccc(C(=O)Nc2cccc(S(=O)(=O)NC3=NCCC3)c2)cc1 | -0.82 (inactive)
CCOc1ccc(NS(=O)(=O)c2ccc(C(=O)NC3CCN(Cc4ccccc4)CC3)cc2)cc1 | -0.37 (inactive)
CCCCCCCCCCCCN1[C@@H](CC(C)=O)c2cc(F)cc(F)c2S1(=O)=O | 1.64 (inactive)
COc1cccc(CN(C)CC2CCCN(CCc3ccc(Cl)cc3)C2)c1OC (centres undefined) | -8.2 (active)
COc1cccc(-c2cccc(NC(=O)C3CCN(C4CCC4)CC3)c2)c1 | -0.09 (inactive)
COCCNC(=S)N(Cc1cccnc1)Cc1ccc(OC)c(OC)c1 | -0.71 (inactive)
O=C(Nc1cc(Cl)ccc1N1CCOCC1)c1ccc(N2CCCC2=O)cc1 | -0.11 (inactive)
O=C(Nc1ccccc1)N1CCN(Cc2ccccc2)CC1 | 0.76 (inactive)
O=C(NCCc1ccco1)C(=O)NCCC1CCCCN1S(=O)(=O)c1ccccc1 (centres undefined) | -0.4 (inactive)
CN(C)C(CNC(=O)c1cccc(S(=O)(=O)Nc2ccc(Br)cc2)c1)c1ccco1 (centres undefined) | 0.84 (inactive)

SMILES | B-score
O=C(NC1CCCCC1)c1ccc(-c2ccc(Cl)cc2)o1 | 1.25 (inactive)
CCOC(=O)CN(C)Cc1c[nH]c2ccccc12 | 0.81 (inactive)
CC(Nc1nc(N2CCCC2)nc2ccccc12)c1ccccc1 (centres undefined) | -4.56 (active)
COc1ccc(CCN=C2SCC(=O)N2C)cc1OC | 0.11 (inactive)
Clc1ccc(-c2cc(C3CCNCC3)[nH]n2)c(Cl)c1 | -12.6 (active)
CCC(C)N(C(=O)CSc1ncnc2c1cnn2-c1ccccc1)C1CCS(=O)(=O)C1 (centres undefined) | 0.08 (inactive)
CC(C)c1ccc(S(=O)(=O)N2CCN(C(=O)CN3C(=O)NC(C)(c4ccccc4)C3=O)CC2)cc1 (centres undefined) | -0.17 (inactive)
Cc1c(Cl)cccc1NC(=S)NCc1ccc2c(c1)OCO2 | -1.74 (inactive)
COc1ccc(-c2csc3ncnc(N4CCN(S(=O)(=O)c5cccc(F)c5)CC4)c23)cc1 | 0.02 (inactive)
Cc1ccc(-n2c(Cc3cccs3)nnc2SCC(=O)OC(C)C)cc1 | -2.12 (inactive)
CCc1nnc(NS(=O)(=O)c2ccc(NC(=O)c3cccc(OC(F)(F)C(F)F)c3)cc2)s1 | -0.69 (inactive)
Cc1ccc2nc(Nc3ccccc3)cc(C)c2c1 | 1.96 (inactive)
CCCNC(=O)CSc1nc(Cc2ccccc2)nc2ccccc12 | -5.07 (active)
O=C(N/N=C/c1cc(Br)c(O)c([N+](=O)[O-])c1)C(O)(c1ccccc1)c1ccccc1 | 1.06 (inactive)
Cc1cc(NC(=O)CCS(=O)(=O)c2ccc(F)cc2)no1 | -0.47 (inactive)
CC(C)NC(=S)N1CCN(C(c2ccccc2)c2ccccc2)CC1 | 0.81 (inactive)
COc1ccc(/C=C/CN2CCCC(C(=O)c3cc(F)ccc3F)C2)cc1 (centres undefined) | -4.21 (active)
Cc1ccc2nc(NC(=O)CSc3nc(=O)n(CCCN(C)C)c4c3CCC4)sc2c1 | -4.83 (active)
CCCOc1ccc(C(=O)CCC(=O)OC(C)C(=O)Nc2ccc(NC(C)=O)cc2)cc1 (centres undefined) | 0.42 (inactive)
O=C(O)[C@@H]1CCCN1c1ncnc2sc3c(c12)CCC3 | 0.12 (inactive)
COc1ccc(Nc2ncnc3sc(C)cc23)cc1 | -6.13 (active)
O=C(NC(Cc1ccccc1)C(=O)N1CCCC(C(F)(F)F)C1)c1ccccc1 (centres undefined) | -0.03 (inactive)
CCn1c(SCC(=O)c2ccc3ccccc3c2)nnc1-c1cccs1 | -2.71 (inactive)
COc1ccc(Nc2nnc(C)c3ccccc23)cc1 | -0.1 (inactive)
OC(CNCc1ccc2c(c1)OCO2)COc1ccccc1 (centres undefined) | 0.51 (inactive)

SMILES | B-score
Cc1c(Cl)cccc1NC(=S)NCC(O)c1ccccc1 (centres undefined) | -4.47 (active)
CSc1nc2ccccc2c(=O)n1Cc1ccc(F)cc1 | -0.15 (inactive)
CCCCCN(C(=O)CCC(=O)OCCOc1ccc(OC)cc1)c1c(N)n(CCCC)c(=O)[nH]c1=O | 0.11 (inactive)
CCCc1cc(=O)[nH]c(SCC(=O)c2c(N)n(CC(C)C)c(=O)n(C)c2=O)n1 | 0.93 (inactive)
CCOc1ccc(C(C)=O)cc1COC(=O)CNC(=O)c1cccs1 | -0.97 (inactive)
CC(C)(C)c1cc2cccnc2n1Cc1cccc(F)c1 | -5.77 (active)
COc1cc(/C=N/O)cc(Br)c1OCc1cccc(Cl)c1 | -0.84 (inactive)
O=S(=O)(NCCCc1ccccc1)c1ccc(Br)cc1 | -0.26 (inactive)
O=C(Nc1cn(-c2ccccc2)nc1-c1ccccc1)c1ccccc1 | 0 (inactive)
Cc1cccc(NC(=O)c2ccc(S(=O)(=O)N(C)CC3CCCO3)cc2)c1C (centres undefined) | 1.86 (inactive)
COc1ccc2c(c1)C(C)=CC(C)(C)N2C(=O)CNCc1ccc2c(c1)OCO2 | -6.62 (active)
CSc1ccc(CN2C(=O)NC3(CCCCCC3)C2=O)cc1 | 1.22 (inactive)
O=C(CN1CCOCC1)Nc1cccc([N+](=O)[O-])c1 | -1.26 (inactive)
COc1ccc(CCNC(=S)N2CCN(S(=O)(=O)c3ccc(F)cc3)CC2)cc1 | 0.06 (inactive)
COc1ccc(CCNCc2c(-c3ccccc3)n(C)c3ccccc23)cc1 | -10.9 (active)
COc1ccc(CCC(C)N2CCc3ccccc3C2)cc1 (centres undefined) | -8.02 (active)
CC(NCc1ccccc1OC1CCCC1)c1ccccc1 (centres undefined) | -12.7 (active)
COc1cc(/C=N/Nc2ccc(C)cc2)cc(Br)c1O | -0.11 (inactive)
O=C(NCc1ccncc1)c1ccc(NS(=O)(=O)c2cccc([N+](=O)[O-])c2)cc1 | 0.45 (inactive)
CC1(C)CC[C@]2(C(=O)O)CC[C@]3(C)C(=CCC4[C@@]5(C)CC[C@H](O)C(C)(C)C5[C@H](O)C[C@]43C)[C@@H]2C1 (some centres undefined) | -0.05 (inactive)
CCOC(=O)C1Nc2ccc(C(F)(F)F)cc2C2C=CCC12 (centres undefined) | 1.69 (inactive)
COc1ccc2c(c1)C(C)=CC(C)(C)N2C(=O)Nc1ccccc1 | -0.17 (inactive)
COc1cc(/C=N/NC(=O)c2cc(-c3ccccc3C)nc3ccccc23)cc(OC)c1O | 0.05 (inactive)
COc1ccc(C)cc1S(=O)(=O)Nc1cc2c3c(c1)CCC(=O)N3CCC2 | 0.54 (inactive)
